Rows were chosen to be rich in hits. Some 11% of all compounds tested hit in one or more screens of this group.
NIH3T3 tox = cytotoxic compounds in NIH 3T3 cells; NIH 3T3 viability, CellTiter-Glo ATP luminescence, 48-72 h; Potency, µM (top dose mostly 96.7 µM), for the others: at the top dose activity change, negative = cytotoxicity, most hits filed as inhibitors; 94,000 tested, 4.3% active; active means well fitted curve in the direction sought with a large enough effect; inconclusive means small, poorly fitted or top-dose-only effect, or another doubt; inactive means no such curve, though single readings can be large; an effect the other way counts as inactive or inconclusive; further: on the % scale 0 is the no-effect control and ±100 the full control effect; nearly all actives have a fitted effect of over 55% in size
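ATP-dependent luminescence (CellTiter-Glo) served as the viability signal for NIH 3T3 cells treated with compound for 48 or 72 hr at 37 °C.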
HEK293 tox = HEK 293 cell cytotoxicity; HEK 293 viability, ATP luminescence (CellTiter-Glo), 48-72 h; Potency, µM (highest dose often 115 µM), for the others: at the highest dose activity change, negative = cytotoxicity, actives largely listed as inhibitors; AID 1345083; 94,000 tested, 6.6% active; active means well fitted curve in the direction sought with a large enough effect; inconclusive means small, poorly fitted or top-dose-only effect, or another doubt; inactive means no such curve, though single readings can be large; an effect the other way counts as inactive or inconclusive; further: on the % scale 0 is the no-effect control and ±100 the full control effect; nearly all actives have a fitted effect of over 60% in size
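Luminescence from cellular ATP, measured with CellTiter-Glo, indicates HEK 293 viability. Cells plated at 250 cells/well are treated with compound for 48 or 72 hr at 37 degree Celsius before reagent addition.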
NPR1 antag = blocks ANP-stimulated signaling of human Npr1 receptor | 76,000 tested, 1.6% active | Potency, µM (top dose mostly 46.3 µM), inactives show top-dose activity change, negative = inhibition, most hits filed as inhibitors | P16066 | HEK293 hNpr1 GloSensor cGMP, ANP-stimulated luminescence; further: on the % scale 0 is the no-effect control and ±100 the full control effect; nearly all actives have a fitted effect of over 60% in size
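Compound pre-incubated 30 min at room temperature on GloSensor-loaded HEK293 cells stably carrying hNpr1 and the pGS-40F cGMP biosensor. Stimulation uses hNppA at 0.1 nM final; luminescence is taken at baseline and 20 min post-agonist.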
FLuc inh = inhibitors of firefly (Photinus pyralis) luciferase. P08659. purified P. pyralis luciferase, luminescence, biochemical. Potency, µM (top dose mostly 115 µM), most hits filed as inhibitors. 76,000 tested, 2.5% active; active means well fitted curve in the direction sought with a large enough effect; inconclusive means small, poorly fitted or top-dose-only effect, or another doubt; inactive means no such curve, though single readings can be large; an effect the other way counts as inactive or inconclusive; further: on the % scale 0 is the no-effect control and ±100 the full control effect; nearly all actives have a fitted effect of over 65% in size
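Inhibitors were tested against purified firefly luciferase in a biochemical, low-substrate format (both substrates at 10uM) and luminescence measured with a CCD imager.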
NPR1 antag cnf = confirmation of human Npr1 natriuretic peptide receptor antagonists. shares compounds with NPR1 antag. HEK293 hNpr1 cGMP GloSensor luminescence, ANP-stimulated. Potency, µM (highest dose often 57.6 µM), for inactives: at the top dose activity change, negative = inhibition, most hits filed as inhibitors. 1,400 tested, 76% active. AID 1347044; further: nearly all actives have a fitted effect of over 70% in size
NPR2 antag = selectivity test of Npr1 antagonists against human Npr2. shares compounds with NPR1 antag. HEK293 hNpr2 GloSensor cGMP luminescence, CNP-stimulated. Potency, µM (doses to about 57.6 µM), without a hit: at the top dose activity change, negative = inhibition, actives largely listed as inhibitors. 1,400 tested, 67% active. AID 1347046; further: nearly all actives have a fitted effect of over 70% in size
FLuc counter = inhibits firefly luciferase, false Npr1 antagonist flag; shares compounds with NPR1 antag; purified FLuc enzyme, luminescence, Km substrate; Potency, µM (titrated, usually from 57.6 µM), inactives show top-dose activity change, negative = inhibition, actives largely listed as inhibitors; 1,400 tested, 0.7% active; AID 1347047; active means well fitted curve in the direction sought with a large enough effect; inconclusive means small, poorly fitted or top-dose-only effect, or another doubt; inactive means no such curve, though single readings can be large; an effect the other way counts as inactive or inconclusive; further: series mostly up to about 58 µM; 0% is about no effect
GloSensor cGMP = counter-screen for Npr1 antagonists: GloSensor control cell line; shares compounds with NPR1 antag; HEK293 GloSensor cGMP, SNP-stimulated, luminescence; Potency, µM (top dose mostly 57.6 µM), without a hit: at the top dose activity change, negative = inhibition, usual class: inhibitors; 1,400 tested, 69% active; further: on the % scale 0 is the no-effect control and ±100 the full control effect; nearly all actives have a fitted effect of over 70% in size
Active calls of the source: *; i = inactive; u = inconclusive; x = not tested or not shown; [ ] = remark or other dose. Unless noted, the call rests on the fitted dose curve. Potency means the concentration at half of the fitted maximal effect.

SMILES	NIH3T3 tox	HEK293 tox	NPR1 antag	FLuc inh	NPR1 antag cnf	NPR2 antag	FLuc counter	GloSensor cGMP
COc1ccc(NC(=O)c2ccc(-c3nnc4ccc(NC(=O)C5CCC5)cn34)cc2)cc1	-4%	u	-30%	i	u	-29%	-19%	-23%
COc1ccc(NC(=O)Cn2c(N(C)Cc3ccccc3)nc(C)cc2=O)cc1	u	45µM*	11µM*	i	19µM*	u	-2%	15µM*
CCOc1ccc(CC(=O)N2CCC(Cc3nc(-c4ccc(F)cc4)no3)CC2)cc1	u	u	6.3µM*	i	5.4µM*	6.1µM*	6%	4.8µM*
Cn1cccc1CN1CCCC2(C1)C(=NC1CCCC1)NC(=O)N2c1cccnc1 (stereo unspecified)	u	i	x	x	x	x	x	x
COc1ccc(CN2CCOC[C@H]2c2ncc(-c3ccc(C)cc3)[nH]2)cc1	100µM*	u	-26%[70.6 µM]	i	-29%[86.2 µM]	u	1%[86.2 µM]	-22%[86.2 µM]
Cc1noc(-c2ccn3c(CNC(=O)c4ccccc4Cl)nnc3c2)n1	u	u	-15%	i	x	x	x	x
Cc1ccc(C(=O)NC2CCCN(c3cc(-c4ccccc4)[nH]n3)C2)s1 (stereo unspecified)	u	u	-11%	u	x	x	x	x
N#Cc1cccc(NC(=O)O[C@@H]2CO[C@H]3[C@@H]2OC[C@@H]3Nc2nccc(-c3cccc(C#N)c3)n2)c1	-13%	u	-1%	i	x	x	x	x
CC(C)c1nccn1CCCNC(=O)c1ccc(N2CCC(CO)CC2)nc1	-22%	-7%	0%	i	x	x	x	x
CCOC(=O)COC1CCN(C(=O)CC2CCCC2)CC(=O)N(C)c2ccccc21 (stereo unspecified)	u	i	x	x	x	x	x	x
CC(=O)N1CCN(c2nc3c(s2)CC(C(=O)Nc2cc(F)cc(F)c2)CC3)CC1 (stereo unspecified)	u	10µM*	10µM*	i	17µM*	19µM*	44%	11µM*
COCc1ccc2c(c1)c(OC(C)(C)C(=O)N1CCN(C)CC1)nn2Cc1ccccc1	u	u	-24%[70.6 µM]	i	x	x	x	x
O=C(Nc1cc(F)cc(F)c1)N1CCC(CCNC(=O)C2(c3ccccc3)CC2)CC1	32µM*	50µM*	-26%	i	-19%	-10%	5%	5%
COc1ccc(C2Cn3nnc(C(=O)N4CCN(C(=O)c5ccc(C)cc5)CC4)c3CO2)cc1 (stereo unspecified)	-17%	u	-25%	i	x	x	x	x
CCc1noc(CC2CCOC3(CCN(S(=O)(=O)c4ccc(F)c(F)c4)CC3)C2)n1 (stereo unspecified)	u	79µM*	10µM*	i	22µM*	u	-1%	u
COc1cc(C(=O)N2CCC(Cc3nc(-c4ccc(F)cc4)no3)CC2)cc(OC)c1OC	u	u	13µM*	i	14µM*	19µM*	-1%	15µM*
O=C(c1ccc2nc(-c3ccc(F)cc3)cn2c1)N1CCC(F)CC1	-26%	u	-10%	i	x	x	x	x
CNC(=O)N1CCC(C2CCN(C(=O)c3nn(C)c4ccccc34)C2)CC1 (stereo unspecified)	-11%	-5%	x	x	x	x	x	x
COc1ccc(CN2C(=O)[C@@H]3C[C@@H](CN3C3CCC3)Oc3ccccc32)cc1	32µM*	u	u	i	-27%[86.2 µM]	u	-19%[86.2 µM]	0%[86.2 µM]
CN1CCC(NC[C@H]2O[C@H](Cc3cc(-c4cccc(O)c4)on3)CC[C@@H]2O)CC1	-2%[174 µM]	0%[172 µM]	u	i	u	-27%[86.2 µM]	-13%[86.2 µM]	u
